Shown are actives, neighbours in structure and some others; about 4.2% of the full set was active somewhere.
NLRP3 yeast inh = NALP3 inhibition in yeast; Yeast reconstituted NLRP3/ASC/caspase-1, beta-gal luminescence, 24 h; inhibition, % at 10 µM; 330,000 tested, 0.39% active; AID 2825;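 active = inhibition of 50% or more; inactive = inhibition below 50%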
tim10-1 inh = tim10-1 yeast growth inhibition; S. cerevisiae tim10-1 ts strain growth, BacTiter-Glo, 24 h; inhibition, % at 20 µM; 330,000 tested, 2.2% active; AID 463190;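 active = inhibition of at least 40%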;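 also: mutant grown at 25 °C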
NALP1 inh = NALP1 inhibition. S. cerevisiae NALP1/ASC/caspase-1 growth, X-gal OD620, 72 h. inhibition, % at 10 µM. 280,000 tested, 0.61% active. AID 2071; in the data active = inhibition mostly above about 24%, no sharp cut-off; inactive = mostly below about 32%
tim23-1 inh = growth inhibitors of tim23-1 mutant yeast. S. cerevisiae tim23-1 growth, BacTiter-Glo luminescence, 24 h. inhibition, % at 20 µM. 330,000 tested, 1.3% active;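 active = growth inhibition of the mutant yeast at or above 50%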;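 also: temperature-sensitive mutant grown at 25 °C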
PfHsp90 yeast 2 = reduces growth (ATP signal) of yeast expressing P. falciparum Hsp90 | S. cerevisiae expressing PfHsp90, BacTiter-Glo ATP, 48 h; yeast lacking PDR1 and PDR3 efflux regulators | inhibition, % at 9.4 µM | 310,000 tested, 0.32% active | AID 504621;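 active = every replicate shows inhibition above about 80%, whatever the replicate mean, limit read from the data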
TIM10 inh = TIM10 yeast growth inhibition; AID 463195; 330,000 tested, 1.4% active; S. cerevisiae TIM10 strain growth, BacTiter-Glo luminescence, 24 h; inhibition, % at 10 µM;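 active = inhibition of 40% or more at the single tested concentration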;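 also: wild-type TIM10 isogenic control strain grown at permissive 25 °C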
NALP3 confirm = confirmation of NALP3 inhibitors in yeast; yeast expressing human NALP3, luminescence; inhibition, % at 10 µM; AID 435006; 1,300 tested, 81% active; shares compounds with NLRP3 yeast inh; in the data active = inhibition above about 48%
Casp1-ASC yeast = caspase-1-ASC yeast counter-screen hit; shares compounds with NLRP3 yeast inh; yeast expressing Caspase-1-ASC, luminescence counter screen; inhibition, % at 10 µM; 1,000 tested, 66% active; AID 488784
NALP3 retest = confirmation retest of NALP3 inhibitors in yeast; 1,000 tested, 53% active; inhibition, % at 10 µM; AID 488794; shares compounds with NLRP3 yeast inh; yeast expressing human NALP3, luminescence read-out
tim10-1 confirm = tim10-1 yeast growth inhibition, confirmed; inhibition, % at 20 µM; 7,400 tested, 56% active; S. cerevisiae tim10-1 ts strain growth, BacTiter-Glo, 24 h; shares compounds with tim10-1 inh;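 active = inhibition of yeast growth at or above a set limit in either of two repeat tests at 20 µM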;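 also: tim10-1 mutant grown at permissive 25 °C to find synthetic lethal compounds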
tim10 confirm = TIM10 yeast growth inhibition, confirmed; shares compounds with TIM10 inh; S. cerevisiae tim10 strain growth, BacTiter-Glo luminescence, 24 h; inhibition, % at 10 µM; 4,600 tested, 63% active; AID 463215;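 active = inhibition of yeast growth at or above a set limit in either of two replicates at 10 µM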; also: this counterscreen used the strain with wild-type TIM10
tim23-1 confirm = tim23-1 yeast growth inhibition, confirmed; shares compounds with tim23-1 inh; S. cerevisiae tim23-1 growth, BacTiter-Glo luminescence, 24 h; inhibition, % at 20 µM; 4,400 tested, 83% active;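 active = inhibition above about 39% in either of two replicate wells at 20 µM, limit read from the data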;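 also: temperature-sensitive tim23-1 mutant grown at 25 °C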
A number is an active result; - = inactive; . = no result shown. Rule as the data show it, unless noted: active = inhibition above about 50%; inactive = the rest.

SMILES | NLRP3 yeast inh | tim10-1 inh | NALP1 inh | tim23-1 inh | PfHsp90 yeast 2 | TIM10 inh | NALP3 confirm | Casp1-ASC yeast | NALP3 retest | tim23-1 confirm | others
Cc1nc2nc(-c3cccs3)[nH]c2cc1Br | 53.6 | - | . | 61.3 | - | - | 75.7 | 59.5 | 62.8 | 55.0
CCN(CC)S(=O)(=O)c1cccc(-c2nc3n(n2)Cc2ccccc2-3)c1 | - | - | - | - | - | - | - | . | . | .
C=CCSc1n[nH]c(-c2ccc(OCCC)cc2)n1 | 56.6 | - | - | 66.5 | . | 45.8 | 72.8 | 56.2 | - | 37.9 | tim10 confirm=41.1
CCOC(=O)N1CCC(NCCNC(=O)c2cccc(F)c2)CC1 | - | - | . | - | . | - | . | . | . | .
N#C/C(=C\c1ccc([N+](=O)[O-])cc1)c1ccccn1 | 55.0 | 46.2 | - | 64.5 | - | 52.3 | 55.6 | - | - | 57.5 | tim10-1 confirm=59.5;tim10 confirm=56.6
CC(/C=C/c1ccccc1)=N\NC(=O)Cn1nc(C)cc1C | - | - | - | - | - | - | . | . | . | .
COC(=O)c1c(C)oc(C)c1S(=O)(=O)NC(C)(C)C | - | - | - | - | - | - | . | . | . | .
CC(C)(C)n1nc(-c2ccc(F)cc2)c2c(N)ncnc21 | 92.9 | - | 91.7 | 73.1 | - | 69.1 | 93.3 | 96.1 | 92.0 | 61.1 | tim10 confirm=51.1
O=C(N/N=C/C(Cl)=C\c1ccccc1)c1cccs1 | 59.9 | - | - | 64.3 | - | - | 69.0 | . | . | 64.4
OC[C@H]1O[C@@](CO)(O[C@H]2O[C@H](CO)[C@@H](O)[C@H](O)[C@H]2O)[C@@H](O[C@H]2O[C@H](CO)[C@@H](O)[C@H](O)[C@H]2O)[C@@H]1O | . | . | . | . | - | . | . | . | . | .
O=C(Nc1ccccc1)C1C(c2ccccc2)C1(Cl)Cl (stereo not given) | 59.0 | 43.5 | - | 55.0 | - | - | 71.8 | 64.2 | 59.8 | 47.5 | tim10-1 confirm=-
CC(C)(C)n1nc(-c2ccc(Cl)cc2)c2c(N)ncnc21 | 87.7 | - | - | 62.8 | - | 50.2 | 93.5 | 95.2 | 90.0 | 61.8 | tim10 confirm=47.1
Cc1cccc(NCc2cc(Cl)cc(Cl)c2O)n1 | 52.8 | 42.6 | - | 52.1 | - | - | 50.7 | 57.0 | 55.9 | 56.0 | tim10-1 confirm=-
O=C(Nc1cc(F)c(Br)cc1F)c1ccc(Cl)cc1 | - | - | . | - | - | - | . | . | . | .
COc1ccc(S(=O)(=O)N(CC(=O)NCC2CCCO2)C2CCCCC2)cc1OC (stereo not given) | - | - | - | - | - | - | . | . | . | .
Fc1ccccc1CSc1nnc(-c2cnccn2)n1Cc1ccco1 | - | - | - | - | - | - | - | . | . | .
COCCN(C(=O)c1ccc(OCC(C)C)cc1)c1c(N)n(Cc2ccccc2)c(=O)[nH]c1=O | - | - | . | - | . | - | . | . | . | .
Cc1ccc(CNCC(O)(c2ccccc2)c2ccc(Cl)cc2)cc1 (stereo not given) | . | . | - | . | - | . | . | . | . | .
Nc1ccc2nc(SCc3ccccc3F)sc2c1 | 51.8 | - | . | 63.1 | - | - | - | . | . | 43.3
COc1ccc2c(c1)CC/C2=N\OC(=O)c1cccc(C)c1 | 52.4 | 62.4 | - | 52.9 | - | 83.2 | - | . | . | 81.9 | tim10-1 confirm=40.8;tim10 confirm=-
CC(/C=N/NC(=O)c1cccs1)=C\c1ccccc1 | 53.8 | - | - | 53.5 | - | - | 69.1 | 62.7 | 52.5 | 48.0
C/C(=N\NC(=O)c1cccc(S(=O)(=O)N2CCCC2)c1)c1ccc(C)cc1 | - | - | . | - | . | - | . | . | . | .
COc1cc(OC)cc(-c2c(-c3cccs3)c3cc(-c4ccc5[nH]ccc5c4)ccc3n2C)c1 | - | - | . | - | - | - | . | . | . | .
COc1ccc(/C=C/C(=O)c2cc(F)ccc2OC(=O)c2ccccc2OC)cc1OC | . | . | - | . | - | . | . | . | . | .
O=C(C[n+]1ccccc1)N/N=C/c1cc(Br)cc(Br)c1O | 77.9 | - | - | 67.8 | - | 56.5 | 53.2 | 86.8 | 76.8 | 69.1 | tim10 confirm=68.5

Bioassay records: PubChem BioAssay, several laboratories
